Data from PubChem BioAssay AID886 (National Center for Advancing Translational Sciences (NCATS), 2007).
Where “and” joins values, the source holds several entries; their conditions need not be identical. Identical values can stand only once. The whole screen tested about 73,000 compounds, of which about 2,500 (3.4%) were called active. Inconclusive results (about 7%) are left out. Calls follow the shape of the dose curve; as a rule, active = well fitted inhibition curve with a large enough effect; inconclusive = small, poorly fitted or top-dose-only effect; inactive = no such curve, though single readings can be large or run the other way. The full list was thinned out, with actives kept by preference.

Each compound was assayed against 3-hydroxyacyl-CoA dehydrogenase type-2 (Homo sapiens) (UniProt Q99714) (assay: qHTS Assay for Inhibitors of HADH2 (Hydroxyacyl-Coenzyme A Dehydrogenase, Type II)). Conditions: recombinant HADH2, NADH fluorescence, beta-hydroxybutyryl-CoA; series mostly up to 57.1 µM; activity change, negative = inhibition: at the top concentration.
Chain of 3-hydroxyacyl-CoA dehydrogenase type-2 (Homo sapiens) (Q99714 whole entry, looked up): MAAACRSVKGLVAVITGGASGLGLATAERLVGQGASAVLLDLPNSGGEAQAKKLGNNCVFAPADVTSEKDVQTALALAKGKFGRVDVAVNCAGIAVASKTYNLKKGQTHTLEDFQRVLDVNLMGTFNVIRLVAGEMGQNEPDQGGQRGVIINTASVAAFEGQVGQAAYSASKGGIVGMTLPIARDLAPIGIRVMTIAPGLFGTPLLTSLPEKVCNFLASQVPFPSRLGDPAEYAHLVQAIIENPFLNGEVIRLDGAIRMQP
Chain of 3-hydroxyacyl-CoA dehydrogenase type-2 (Homo sapiens) (Q99714 whole entry, looked up): as above
Outline: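 Read-out: 360 nm excitation, 450 nm emission, kinetic over 4 min. Conditions: His-tagged human HADH2 20 nM, pH 9.0 Tris with Tween-20, 1 mM NAD+, 90 uM beta-hydroxybutyryl-CoA.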
% is scaled to controls: 0 for no effect and ±100 for the full control effect; potency is read from the fitted curve at half-maximal effect.
Also: nearly all actives have a fitted effect of over 60% in size.

Potency, active:
CCCc1[nH]nc2c1C(c1ccc(Br)s1)C(C#N)=C(N)O2 (stereo unspecified) 10 µM
C1=C(N2CCOCC2)/C(=C/c2nc3ccccc3[nH]2)CC1 3.98 µM
Fc1ccc(-c2nnc3sc(-c4ccc5c(c4)OCO5)nn23)cc1 25.1 µM
CCOC(=O)c1cc(-c2nnc(-c3cc(OC)c(OC)c(OC)c3)o2)c(C)nc1C 5.01 µM
CC(=O)Nc1ccc(-c2cn3cccnc3n2)cc1 15.8 µM
CCCn1c(=NC(C)=O)c(C(=O)OCC)cc2c(=O)n3ccccc3nc21 31.6 µM
Nc1ccc(-c2nnc(-c3ccc(-c4ccccc4)cc3)o2)cc1 31.6 µM
CCn1c(=N)c(C(=O)NCCCOC)cc2c(=O)n3cccc(C)c3nc21 3.98 µM
COc1ccc(-n2ncc3c(N4CCc5ccccc54)ncnc32)cc1 31.6 µM
Oc1c(CN2CCOCC2)ccc(CN2CCOCC2)c1O 0.316 µM

Potency, inactive:
Cc1cc(C)c2c(n1)nn1c(-n3ccnc3)cc(C)nc21
O=c1c(-c2ccccc2)coc2c(CN3CCOCC3)c(O)ccc12

Activity change, negative = inhibition, inactive:
CC1(CCC(=O)OC2CCCCC2)OCCO1 -20.4% [at 11.4 µM]
C=CC(=C)CCC=C(C)C 6.01%
COc1ccc(CCn2c(=N)c(C(=O)NCc3ccco3)cc3c(=O)n4cccc(C)c4nc32)cc1 3.86%
O=C(NCc1ccc2c(c1)OCO2)c1ccc2c(c1)C(=O)N(CC1CCCO1)C2=O (stereo unspecified) -0.581%
O=C1C(c2ccccn2)=[N+]([O-])c2ccccc21 -27.4%
CO[C@@H]1COC(=O)C/C=C\[C@H](C)[C@@H](NS(=O)(=O)c2ccc(C)cc2)COC(=O)C/C=C\[C@@H]1C 6.59% [at 11.4 µM] and 13.2% [at 11.4 µM]
COc1ncc2nc(-c3ccc(Cl)cc3)c(=O)n(-c3ccccc3)c2n1 0.99%
COC(=O)NC(c1ccccc1)[C@]1(C(C)=O)CCCC1=O (stereo partly specified) 4.66% [at 11.4 µM]
Cc1cc(C)cc(C#CC2C=CC(Oc3ccc(C4CCCC4)cc3)C(CO)O2)c1 (stereo unspecified) 10.7% [at 11.4 µM]
Nc1ccc2c3c(cccc13)C(=O)NC2=O 12.8%
CCOC(=O)NCc1ccc2c(c1)OCO2 0.436%
CN(C)CCSS(=O)(=O)O 9.41% [at 11.4 µM]
Cc1ccnc(N)c1 10.4%
CCOc1nc(OCC)nc(-n2cc(-c3ccccc3)nn2)n1 5.08%
CC(=O)/C(=N\N=C(N)N)c1ccccc1 5.03% [at 11.4 µM]
COc1ccc(C(=O)n2nc(-c3ccc(Cl)cc3)nc2N)cc1OC 20%
Cc1ccccc1N1CCN(S(=O)(=O)C[C@@]23CC[C@H](C[C@H]2NC(=O)[C@@H](N)CCS(C)(=O)=O)C3(C)C)CC1 -9.48%
O=C(O)COc1c(Cl)cc(Cl)c2cccnc12 7.63% [at 11.4 µM]
COc1cccc(-c2nc(Nc3ccncc3)c3ccccc3n2)c1 9.47%
Cc1cccc(C(=O)O)c1 4.88%
Cc1cc(C)cc(N)c1 -4.7%
CCOC(=O)c1cc2n(c1N)-c1ccccc1C2=O -21.5%
Cn1c(=O)c2c(nc(CN3CCOCC3)n2Cc2ccccc2)n(C)c1=O 6.36%
C#CCC(C(=O)OC)(C(=O)OC)C(C[N+](=O)[O-])c1ccccc1 (stereo unspecified) 1.44% [at 11.4 µM]
CN(C)c1ncc2nc(-c3ccc(F)cc3)c(=O)n(Cc3ccc(F)cc3)c2n1 -1.36%
O=C(CNCCO)NC12CC3CC(CC(C3)C1)C2 5.37%
CCc1ccc(NC(=O)CSc2nc3ccccc3c(=O)n2CCN2CCOCC2)cc1 7.42%
Cn1c(=O)c(-c2ccccc2)nc2cnc(N3CCNCC3)nc21 7.59%
COc1cc(NC(=O)N2CCOCC2)cc(OC)c1 5.67%
c1coc(-c2nc3nc4ccccc4n3nc2-c2ccco2)c1 -23.9%
COCCn1nnnc1C(c1cc2ccc(OC)cc2[nH]c1=O)N1CCc2ccccc2C1 (stereo unspecified) -7.76%
CO[C@H]1COC(=O)[C@H](Cc2ccccc2)NC(=O)C/C=C\[C@@H](C)[C@H](OC)COC(=O)C/C=C\[C@@H]1C 2.71% [at 11.4 µM]
CCCc1nc2ccccc2c(C(=O)OCc2nnc(-c3cc(OC)c(OC)c(OC)c3)o2)c1CC 11%
CN1C(=O)c2ccc(NC(=O)C3CCCCC3)cc2C1=O 3.73%
